CYP2C9 activ – human CYP2C9 activators, primary screen, biochemical, luminescence | activation factor at 5 µM | recombinant CYP2C9, luciferin-H conversion; active compounds read high; factor 1 = untreated enzyme, 0 = blocked | hit rate 1.4% among 96,000 | Cytochrome P450 2C9 (Homo sapiens), P11712;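 active = activation factor of 2 or more for CYP2C9 at a 5 µM dose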
Target sequence (P11712 whole entry, looked up): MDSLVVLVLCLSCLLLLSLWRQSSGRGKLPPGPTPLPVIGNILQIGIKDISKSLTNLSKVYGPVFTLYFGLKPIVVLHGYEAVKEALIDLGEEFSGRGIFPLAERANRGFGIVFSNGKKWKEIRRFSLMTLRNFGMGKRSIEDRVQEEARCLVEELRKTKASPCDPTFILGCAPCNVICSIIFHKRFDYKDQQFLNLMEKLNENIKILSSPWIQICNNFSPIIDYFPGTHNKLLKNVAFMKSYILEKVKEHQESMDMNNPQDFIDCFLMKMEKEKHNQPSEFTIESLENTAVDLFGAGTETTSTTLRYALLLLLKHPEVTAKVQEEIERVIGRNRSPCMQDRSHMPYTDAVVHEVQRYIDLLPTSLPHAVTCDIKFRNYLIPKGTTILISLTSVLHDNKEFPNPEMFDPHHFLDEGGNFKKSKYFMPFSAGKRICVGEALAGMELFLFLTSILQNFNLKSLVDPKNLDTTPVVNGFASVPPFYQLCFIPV
CYP2C9 inhib – blockers of cytochrome P450 2C9 activity – biochemical, luminescence, ADME assay, primary screen; P11712; CYP2C9 Supersomes, luciferin-H conversion; inhibition, % at 5 µM; hit rate 20% among 96,000; AID 777, 2007;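 active = blocking of liver enzyme CYP2C9 beyond about 50% at 5 µM, limit read from the data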
CYP2C19 activ – human CYP2C19 activators, primary screen, biochemical, luminescence. activation factor at 5 µM. Cytochrome P450 2C19 (Homo sapiens), P33261. AID 1025, 2008. 96,000 tested, under 10 active. recombinant CYP2C19, luciferin-H EGE luminescence; active compounds read high; 0 = fully inhibited enzyme, 1 = untreated enzyme;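 active = activation factor of at least 2 at 5 µM in the primary screen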
CYP2C19 inh – blockers of cytochrome P450 2C19 activity – biochemical, luminescence, ADME assay, primary screen; inhibition, % at 5 µM; CYP2C19 Supersomes, luciferin-H EGE luminescence, 30 min; hit rate 21% among 96,000;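 active = CYP2C19 inhibition above a set limit at 5 µM in the primary screen, cut at about 50% in these data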
Hits are given with their value; . = inactive. Most compounds without a hit are left out; they make up all but 31% or so of the library.

SMILES	CYP2C9 activ	CYP2C9 inhib	CYP2C19 activ	CYP2C19 inh
Cc1noc(C)c1C(=O)N1CCC(Cc2ccccc2)CC1	.	73.4	.	98.8
Cc1ccc(OCC(=O)Nc2cccc(C)n2)c(C)c1	.	.	.	.
COC(=O)c1ccc(NC(=O)CSc2nnc(CNc3ccc(F)cc3)n2C)cc1	.	.	.	.
CC(C)C(OC(=O)c1ccco1)C(=O)NC1CCCCC1 (configuration not stated)	.	.	.	80
Cc1cccc(C)c1-n1c(SCC(=O)NCc2ccco2)nc2ccccc2c1=O	.	.	.	.
Cc1ccc(/C=N\Nc2cn[nH]c(=O)c2Cl)cc1	.	.	.	.
CCOC(=O)C(C)c1c(C)[nH]c(=S)[nH]c1=O (configuration not stated)	.	.	.	.
N#Cc1nc(-c2ccc(Cl)cc2)oc1NCCc1ccccn1	.	.	.	.
Cc1ccc(-n2c(SCC(=O)Nc3cc(C)on3)nc3ccccc3c2=O)cc1	.	.	.	.
CC1=C(C(=O)OCc2ccccc2)C(c2cccnc2)n2ncnc2N1 (configuration not stated)	.	.	.	.
O=C(NC1CCCCCC1)c1ccc(S(=O)(=O)NCc2ccco2)cc1	.	.	.	.
CCCCCCn1c(=O)c(-c2ccccc2)c(O)c2ccccc21	.	76	.	.
COc1ccc(N(CC(=O)NC(C)(C)C)S(=O)(=O)c2ccccc2)cc1OC	.	.	.	.
CCOc1ccccc1C(=O)N(CCC(=O)OC)c1ccccn1	.	.	.	53
Cc1ccc(C)c(NC(=O)Cn2nnc(C(=O)NCc3cccs3)c2N)c1	.	.	.	.
Cc1csc(SCc2ccc(C(=O)O)cc2)n1	.	.	.	.
COc1cccc(-n2c(SCC(N)=O)nnc2-c2c[nH]c3ccccc23)c1	.	.	.	89
C=CCn1c(SCC(=O)Nc2ccc3c(c2)OCO3)nnc1-c1ccccc1OC	.	89	.	83
CCn1c(C)cc(/C=C2\SC(=O)N(CC(=O)Nc3ccc(C)c(C)c3)C2=O)c1C	.	.	.	57
CCOc1ccccc1N(CC(=O)Nc1ccc2c(c1)OCO2)S(C)(=O)=O	.	.	.	.
Cc1nn(C)c(C)c1S(=O)(=O)N1CCC(C(=O)NCCC2=CCCCC2)CC1	2.1	.	.	.
CCc1ccccc1NC(=O)CSc1nc(-c2ccccc2)nn1C(=O)c1cccc([N+](=O)[O-])c1	.	74	.	76
c1ccc(-n2nnnc2SCc2ccccn2)cc1	.	.	.	88
COC(=O)CSc1nnc(-c2sc3cc(OC)ccc3c2Cl)n1C	.	.	.	56.2
COCCNc1cc(C)nc2c3c(C)cc(C)nc3nn12	.	.	.	.
SMILES	CYP2C9 activ	CYP2C9 inhib	CYP2C19 activ	CYP2C19 inh
COc1ccc(C2SCC(=O)N2c2c(C)n(C)n(-c3ccccc3)c2=O)cc1OC (configuration not stated)	.	.	.	.
COc1ccc(Cn2nnnc2C(C(C)C)N2CCc3ccccc32)cc1 (configuration not stated)	.	68	.	71
O=C1c2ccccc2C(Nc2ccc3c(c2)OCCO3)N1Cc1ccc2c(c1)OCO2 (configuration not stated)	.	80	.	78
O=C(COCC(=O)Nc1cccc(C(F)(F)F)c1)Nc1cccc(C(F)(F)F)c1	.	.	.	84
O=C(Cn1ccc2ccccc2c1=O)NCCC(=O)N1CCN(c2cccc(Cl)c2)CC1	.	.	.	.
N#Cc1nc(COc2ccc(Cl)cc2)oc1N1CCN(Cc2ccccc2)CC1	.	53	.	.
CC(=O)n1nc(-c2ccco2)nc1N	.	.	.	.
COc1ccccc1-c1c(C)nn2c(N3CCN(Cc4ccccc4)CC3)cc(C)nc12	.	52.0	.	56.6
O=C(c1ccccc1F)N1CCN(c2cccc(C(F)(F)F)c2)CC1	.	63.2	.	90.6
COc1ccc(Oc2nccc(OC)c2C#N)cc1	.	.	.	.
CN(c1ccc(C(=O)N2CCCCC2)cc1)S(C)(=O)=O	.	.	.	.
CC(C)COC(=O)N1CC(O)CC1C(=O)O (configuration not stated)	.	.	.	.
C=CCNc1sc(C(=O)c2ccc(Br)s2)c(N)c1C#N	.	63	.	.
CCN(CC)c1ccc(NC(=O)c2cncc(Br)c2)cc1	.	.	.	.
O=C(C[n+]1cccc(NC(=O)c2ccccc2)c1)c1ccc(NC(=O)c2ccccc2)cc1	.	.	.	.
CCC(C)NC(=O)CSc1nc2c(sc3ccccc32)c(=O)n1CCCN1CCOCC1 (configuration not stated)	.	.	.	.
COc1ccc(/C=C2/SC(c3ccc(C)cc3)=NC2=O)cc1OC	.	61	.	.
Cc1ccc(S(=O)(=O)CCC(=O)NCc2ccco2)cc1	.	.	.	.
O=S(=O)(Nc1nc2c(s1)CCCC2)c1ccc(F)cc1	.	.	.	.
Cc1cc(C(F)F)n2ncc(C(=O)NCCc3ccc(Cl)cc3)c2n1	.	.	.	84.8
Cc1ccc(-c2cc(C(=O)N/N=C\c3cnn(C)c3C)c3ccccc3n2)cc1C	.	99	.	87
Cc1ccc2nc(Nc3nc(-c4ccccc4)cc(=O)[nH]3)nc(C)c2c1	.	54.8	.	.
O=C1C2C3c4ccccc4C(c4ccccc43)C2C(=O)N1c1nc(-c2ccccc2)cs1 (configuration not stated)	.	62	.	.
CSc1ccc(S(=O)(=O)Nc2ccc(S(=O)(=O)Nc3ccc(C)cc3)cc2)cc1	.	100.3	.	94.8
c1ccc(-c2ncc(CSc3nncn3-c3ccccc3)s2)cc1	.	.	.	59
SMILES	CYP2C9 activ	CYP2C9 inhib	CYP2C19 activ	CYP2C19 inh
O=C(c1c[nH]c2ccc(S(=O)(=O)N3CCC4(CC3)OCCO4)cc2c1=O)N1CCOCC1	.	.	.	.
O=S(=O)(c1ccc(N2CCOCC2)nc1)N1CCOCC1	.	.	.	.
CC(C)CNC(=O)c1ccc(Cl)c(Cl)c1	.	.	.	.
COC(=O)C1=C(N)Oc2cc(C)n(Cc3ccco3)c(=O)c2C1c1cccc(Cl)c1 (configuration not stated)	.	56	.	.
COC(=O)CN(CCc1ccccc1)S(=O)(=O)c1ccc(OC)c(OC)c1	.	.	.	99
FC(F)(F)c1cccc(N2CCN(CC3CC=CCC3)CC2)c1 (configuration not stated)	.	.	.	79.5
Cc1ccnc(NC(=O)c2cc(S(=O)(=O)N3CCCCC3)ccc2Cl)c1	.	88.4	.	.
O=C(CSCc1ccccn1)Nc1ccccc1	.	.	.	.
COc1ccc(N2C(=O)CSC2c2cccc(F)c2)c(OC)c1 (configuration not stated)	.	.	.	.
CCCc1cc(C(=O)N2CCN(c3ccccc3C)CC2)cs1	.	66	.	69
COc1ccc(CNC(=O)c2cnc3cc(C)ccn3c2=O)cc1	.	.	.	62
COC(=O)c1c(NC(=O)CN2CCCC(C)C2)c2c(C)cccc2n1C (configuration not stated)	.	.	.	.

Assay outcomes from PubChem BioAssay.
